Reference: PubChem BioAssay (NCATS)
Values joined by “and” are separate entries in the source; they are usually repeats but may differ in a detail not shown here. Equal entries are not always repeated. Records with an inconclusive call do not appear. Active and inactive are the calls of the source. The call rests on the fitted dose curve; in most records, active means well fitted curve in the direction sought with a large enough effect; inconclusive means small, poorly fitted or top-dose-only effect, or another doubt; inactive means no such curve, though single readings can be large; an effect the other way counts as inactive or inconclusive.

Columns and labels:
W2 = assay: qHTS profiling for inhibitors of Plasmodium falciparum proliferation (AID 504749);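 further: 0% = DMSO vehicle and full inhibition = artemisinin control; nearly all actives have a fitted effect of over 60% in size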; conditions: P. falciparum in erythrocytes, SYBR Green DNA, 72 h; series mostly up to 28.7 µM
Procedure, shortened: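 Parasite proliferation within erythrocytes, 72 h exposure. Endpoint: SYBR Green I fluorescence after overnight lysis at room temperature. Controls: 0.29 uM artemisinin, DMSO.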

CRL-7250 = normal cell line; assay: Cytotoxic Profiling of Annotated Libraries Using Quantitative High-Throughput Screening (AID 1296008); conditions: Five cell lines viability, CellTiter-Glo ATP luminescence, 48-72 h; max response: hits give low values; further: nearly all actives have a fitted effect of over 60% in size; on max response: on the % scale 0 is the no-effect control and ±100 the full control effect
Procedure, shortened: (§1)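 Compounds were pin-transferred onto cells and incubated 48 or 72 hr at 37 degree Celsius, 95% humidity. CellTiter-Glo was added, plates sat 10 min at room temperature, then ATP-coupled luminescence was imaged as the viability read-out.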

HEK293 = assay: as above; conditions: Five cell lines viability, CellTiter-Glo ATP luminescence, 48-72 h; max response: hits give low values
Procedure, shortened: as §1

HaCat = assay: as above; conditions: Five cell lines viability, CellTiter-Glo ATP luminescence, 48-72 h; max response: hits give low values
Procedure, shortened: as §1

KB-3-1 = assay: as above; conditions: Five cell lines viability, CellTiter-Glo ATP luminescence, 48-72 h; max response: hits give low values
Procedure, shortened: as §1

NIH3T3 [1] = assay: as above; conditions: Five cell lines viability, CellTiter-Glo ATP luminescence, 48-72 h; max response: hits give low values
Procedure, shortened: as §1

HEK293T = assay: qHTS assay to identify novel small-molecules to repurpose for Merkel cell carcinoma treatment (AID 1296009); conditions: MCC and control cell lines, CellTiter-Glo viability, 72 h; at 44.8 µM (top of the series) unless noted; further: nearly all actives have a fitted effect of over 60% in size; on activity change, negative = cytotoxicity: on the % scale 0 is the no-effect control and ±100 the full control effect
Procedure, shortened: (§2)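 qHTS format: cells treated with library compounds in DMSO across 8 (NPC) or 11 (MIPE) concentrations. Readout after 72 hr at 37 degree celsius was CellTiter-Glo luminescence.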

MCC-13 = assay: as above; conditions: MCC and control cell lines, CellTiter-Glo viability, 72 h; series mostly up to 46 µM
Procedure, shortened: as §2

MCC-26 = assay: as above; conditions: MCC and control cell lines, CellTiter-Glo viability, 72 h; series mostly up to 46 µM
Procedure, shortened: as §2

MKL-1 = assay: as above; conditions: MCC and control cell lines, CellTiter-Glo viability, 72 h; series mostly up to 46 µM
Procedure, shortened: as §2

MKL-2 = assay: as above; conditions: MCC and control cell lines, CellTiter-Glo viability, 72 h; series mostly up to 46 µM
Procedure, shortened: as §2

UISO = assay: as above; conditions: MCC and control cell lines, CellTiter-Glo viability, 72 h; series mostly up to 46 µM
Procedure, shortened: as §2

WaGa = assay: as above; conditions: MCC and control cell lines, CellTiter-Glo viability, 72 h; series mostly up to 46 µM
Procedure, shortened: as §2

C33A = assay: Primary qHTS to identify gynecologic anti-cancer compounds using libraries of approved drugs and bioactive compounds (AID 1345084); conditions: Gynecologic cancer cell panel viability, ATPlite luminescence, 48 h; series mostly up to 57.5 µM; further: on the % scale 0 is the no-effect control and ±100 the full control effect; nearly all actives have a fitted effect of over 55% in size
Procedure, shortened: (§3)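 Cells, 1,000 per well, plated 16 h, then exposed 48 h at 37 C to compounds. Viability by ATPlite luminescence after 15 min at room temperature.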

CAOV3 = assay: as above; conditions: Gynecologic cancer cell panel viability, ATPlite luminescence, 48 h; series mostly up to 57.5 µM
Procedure, shortened: as §3

CASKI = assay: as above; conditions: Gynecologic cancer cell panel viability, ATPlite luminescence, 48 h; series mostly up to 57.5 µM
Procedure, shortened: as §3

Es-2 = assay: as above; conditions: Gynecologic cancer cell panel viability, ATPlite luminescence, 48 h; series mostly up to 57.5 µM
Procedure, shortened: as §3

HeLa = assay: as above; conditions: Gynecologic cancer cell panel viability, ATPlite luminescence, 48 h; series mostly up to 57.5 µM
Procedure, shortened: as §3

NIH3T3 [2] = assay: qHTS assay to identify novel small-molecules to repurpose for Merkel cell carcinoma treatment (AID 1296009); conditions: MCC and control cell lines, CellTiter-Glo viability, 72 h; at 44.8 µM (top of the series) unless noted; further: nearly all actives have a fitted effect of over 60% in size; on activity change, negative = cytotoxicity: on the % scale 0 is the no-effect control and ±100 the full control effect
Procedure, shortened: as §2

Cc1cc(CC(=O)O)n(C)c1C(=O)c1ccc(Cl)cc1
inactive: Potency (W2) | outcome (CRL-7250) | outcome (HEK293) | max response (HaCat) -1.31% | max response (KB-3-1) -2.26% and -15.1% | max response (NIH3T3 [1]) -0.54% | outcome (HEK293T) | Potency (MCC-13) | Potency (MCC-26) | Potency (MKL-1) | Potency (MKL-2) | Potency (UISO) | Potency (WaGa) | Potency (C33A) | Potency (CAOV3) | Potency (CASKI) | Potency (Es-2) | Potency (HeLa)

Nc1ccc(S(=O)(=O)Nc2ccc(Cl)nn2)cc1
inactive: Potency (W2) | max response (CRL-7250) -2.16% | outcome (HEK293) | max response (HaCat) 0.946% | max response (KB-3-1) 14.3% and -6.92% | max response (NIH3T3 [1]) 1.13% | outcome (HEK293T) | Potency (MCC-13) | Potency (MKL-1) | Potency (MKL-2) | Potency (UISO) | Potency (WaGa) | Potency (C33A) | Potency (CAOV3) | Potency (CASKI) | Potency (Es-2) | Potency (HeLa)

CC1(C)S[C@@H]2[C@H](NC(=O)Cc3ccccc3)C(=O)N2[C@H]1C(=O)O (tested in a mixture with another compound)
inactive: outcome (CRL-7250) | outcome (HEK293) | max response (HaCat) -1.15% | max response (KB-3-1) 9.18% | outcome (NIH3T3 [1]) | outcome (HEK293T) | Potency (MCC-13) | Potency (MCC-26) | Potency (MKL-1) | Potency (MKL-2) | outcome (NIH3T3 [2]) | Potency (UISO) | Potency (WaGa) | Potency (C33A) | Potency (CASKI) | Potency (Es-2) | Potency (HeLa)

CC12CCC(CC1)C(C)(C)O2
inactive: Potency (W2) | max response (CRL-7250) 3.08% | outcome (HEK293) | max response (HaCat) -2.38% | max response (KB-3-1) -7.48% | outcome (NIH3T3 [1]) | outcome (HEK293T) | Potency (MCC-13) | Potency (MCC-26) | Potency (MKL-1) | Potency (MKL-2) | outcome (NIH3T3 [2]) | Potency (UISO) | Potency (WaGa) | Potency (C33A) | Potency (CAOV3) | Potency (CASKI) | Potency (Es-2) | Potency (HeLa)

NC(=O)c1ncn([C@@H]2O[C@H](CO)[C@@H](O)[C@H]2O)c1N
inactive: max response (CRL-7250) -9.1% | max response (HEK293) -5.61% | max response (HaCat) -15% | max response (KB-3-1) 12% | max response (NIH3T3 [1]) -10.7% | Potency (MCC-13) | Potency (MKL-1) | Potency (MKL-2) | Potency (UISO) | Potency (WaGa) | Potency (C33A) | Potency (CAOV3) | Potency (CASKI) | Potency (Es-2) | Potency (HeLa)

O=c1[nH]c(=O)c2[nH]c(=O)[nH]c2[nH]1
inactive: Potency (W2) | max response (CRL-7250) -3.74% | max response (HEK293) -1.57% | max response (HaCat) 1.96% | max response (KB-3-1) 23.1% and -16.9% | outcome (NIH3T3 [1]) | activity change, negative = cytotoxicity (MCC-13) -1.19% [at 9.22 µM] | activity change, negative = cytotoxicity (MCC-26) -17% [at 9.22 µM] | activity change, negative = cytotoxicity (MKL-1) -12.1% [at 9.22 µM] | activity change, negative = cytotoxicity (MKL-2) 7.3% [at 9.22 µM] | outcome (NIH3T3 [2]) inactive [at 9.27 µM] | activity change, negative = cytotoxicity (UISO) -5.4% [at 9.22 µM] | activity change, negative = cytotoxicity (WaGa) -8.78% [at 9.22 µM] | activity change, negative = cytotoxicity (C33A) -3.59% [at 11.6 µM] | activity change, negative = cytotoxicity (CAOV3) 6.78% [at 11.6 µM] | activity change, negative = cytotoxicity (CASKI) -0.141% [at 11.6 µM] | activity change, negative = cytotoxicity (Es-2) -0.66% [at 11.6 µM] | activity change, negative = cytotoxicity (HeLa) 4.95% [at 11.6 µM]

CC(C)C(=O)c1c(C(C)C)nn2ccccc12
inactive: max response (CRL-7250) -8.07% | max response (HEK293) -1.74% | max response (HaCat) 2.88% | max response (KB-3-1) -2.88% | max response (NIH3T3 [1]) -15.3% | Potency (MCC-13) | Potency (MCC-26) | Potency (MKL-1) | Potency (MKL-2) | Potency (UISO) | Potency (WaGa) | Potency (C33A) | Potency (CAOV3) | Potency (CASKI) | Potency (Es-2) | Potency (HeLa)
